# Results: PubChem BioAssay (Tox21)
# Records with an inconclusive call do not appear. Entries that show only a call come without a potency. Active and inactive are the calls of the source. Calls follow the shape of the full dose curve.
# Test: qHTS assay to identify small molecule agonists of the endoplasmic reticulum stress response signaling pathway - cell viability counter screen (AID 1159517); also: nearly all actives have a fitted effect of over 50% in size
# Details: ESRE-bla HeLa viability, CellTiter-Glo luminescence, 5 h; series mostly up to 61 µM
# Source text: U.S. Tox21 Program National Center for Advancing Translational Sciences [NCATS] NIH Chemical Genomics Center [NCGC] U.S. Environmental Protection Agency [EPA] National Institutes of Environmental Health Sciences [NIEHS] National Toxicology Program [NTP] U.S. Food and Drug Administration [FDA] Tox21 Assay Overview: Endoplasmic Reticulum (ER) plays an important role in cellular signaling, protein folding/maturation, stress response, lipid biosynthesis, calcium storage and release etc. Under stress conditions, proteins in ER misfold or unfold, and leading to the expression of ER stress responsive genes. ER stress has been associated with a variety of pathophysiological conditions such as cancer, inflammation, neurodegenerative diseases, diabetes, ischemic heart disease etc. To identify the compounds that induce ER stress response, an ER stress reporter cell line, CellSensor ESRE-bla HeLa (Life Technologies, Carlsbad, CA) containing a beta-lactamase reporter gene under control of the Endoplasmic reticulum Stress Response Element (ESRE) was used to screen Tox21 10K compound library. The cytotoxicity of the Tox21 compound library against the ESRE-bla HeLa cell line was tested in parallel by measuring cell viability using the CellTiter-Glo assay in the same wells.
# Tox21 Assay Protocol Summary: ESRE-bla HeLa cells were dispensed at 1,500 cells/6 uL of assay medium per well into black wall/clear-bottom 1536-well plates using a Multidrop Combi (ThermoFisher Scientific, Waltham, MA) dispenser. After the assay plates were incubated at 37 C and 5% CO2 for an overnight, 23 nL of compounds dissolved in DMSO, positive controls or DMSO only was transferred to the assay plate by a Pintool station (Kalypsys, San Diego, CA). The assay plates were incubated at 37 C and 5% CO2 for 5 hr. One uL of LiveBLAzer B/G FRET substrate (Life Technologies) was added using a FRD (Flying Reagent Dispenser, Aurora Discovery, San Diego, CA) and the plates were incubated at room temperature for 2 hr. Fluorescence intensity (405 nm excitation, 460 nm and 530 nm emissions) was measured using an Envision plate reader (PerkinElmer, Shelton, CT). For cytotoxicity, 4 ul/well of CellTiter-Glo reagent was added into the assay plates using an FRD. After 30 min incubation at room temperature, the luminescence intensity was measured using a ViewLux plate reader (PerkinElmer).
# Potency is read from the fitted curve at half-maximal effect.
row,SMILES,Potency
1,N#CC1(N=NC2(C#N)CCCCC2)CCCCC1,inactive
2,COc1ccccc1N1CCNCC1,inactive
3,O=C(O)C(Cl)(Cl)Br,inactive
4,CCCCC(CC)COC(=O)c1c(Br)c(Br)c(Br)c(Br)c1C(=O)OCC(CC)CCCC (stereo not given),inactive
5,CCOP(=O)(O)C(N)=O,inactive
6,COP(=O)(OC)OC(Br)C(Cl)(Cl)Br (stereo not given),inactive
7,O=[N+]([O-])c1cc(Cl)c(Cl)cc1Cl,inactive
8,C[N+](C)(C)CC1CO1 (stereo not given),inactive
9,CN(C1CCCCC1)C1CCCCC1,inactive
10,O=C(O)c1cc(Cl)ccc1Cl,inactive
11,[Cl-].[Cl-].[Hg+2],48.8 µM (active)
12,CCC1CCC(=O)O1 (stereo not given),inactive
13,CCOc1cccc(C2(N3CCN(c4ccccc4)CC3)CCC(C)CC2)c1 (stereo not given),inactive
14,CC(C)(C)CC(C)(C)c1ccc(O)cc1,21.9 µM (active)
15,CCC(C)Cl (stereo not given),inactive
16,C[C@]12C=CC3=C4CCC(=O)C=C4CC[C@H]3[C@@H]1CC[C@@H]2O,inactive
17,NC(=S)c1c(Cl)cccc1Cl,inactive
18,CCOC(=O)c1cn2nc(OP(=S)(OCC)OCC)cc2nc1C,inactive
19,Cc1nc2ccccc2c(=O)n1-c1ccccc1Cl,inactive
20,NNCCO,inactive

row,SMILES,Potency
1,COc1cc(C[C@@H](C)N)c(OC)cc1Br,inactive
2,CCc1ccccc1N,inactive
3,CCOC(=O)C1OC1(C)c1ccccc1 (stereo not given),inactive
4,COc1ccc(C(O)(c2cncnc2)C2CC2)cc1 (stereo not given),inactive
5,CC[N+]1(CCOC(=O)C(O)(c2ccccc2)c2ccccc2)CCCCC1,inactive
6,CCC[N+](CCC)(CCC)CCC,inactive
7,O=C(O)c1ccc(=O)[nH]c1,inactive
8,O=C(O)C(F)(F)C(F)(F)C(F)(F)C(F)(F)C(F)(F)F,inactive
9,CC(C)c1ccc(NC(=O)N(C)C)cc1,inactive
10,C[Si](Cn1cncn1)(c1ccc(F)cc1)c1ccc(F)cc1,inactive
11,N#CC(C#N)=C(C#N)C#N,inactive
12,CCCCCl,inactive
13,CC(C)OC(=O)Cc1ccccc1,inactive
14,O=C(O)COc1cc(Cl)c(Cl)cc1Cl,inactive
15,CCC(C)(C)O,inactive
16,NP(N)(=O)NC(=O)c1ccc(F)cc1,inactive
17,FC(F)OC(F)(F)C(F)Cl (stereo not given),inactive
18,CCCC[N+](CCCC)(CCCC)CCCC,inactive
19,C=C(Cl)Cl,inactive
20,CCCSP(=S)(OCC)Oc1ccc(SC)cc1 (stereo not given),inactive
